Experimental data taken from PubChem BioAssay.
Active and inactive are the calls of the source.

Legend:
[1] = target: Albumin (Bos taurus) (UniProt P02769); test: compounds binding labelled BSA control protein – biochemical, small-molecule microarray, Alexa647 label, 635/667 nm fluorescence, artefact control for SMM control protein annotation, profiling panel (AID 1118); details: BSA-A647 binding, fluorescence 635 nm, higher = more signal;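 also: score merges 667 nm emission intensity and signal-to-noise per printed compound spot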
[2] = probe aXIP binding to arrayed compounds – biochemical, NeuroSMM set, 635/667 nm fluorescence, primary screen (AID 1119); details: small-molecule microarray, higher = more signal, called active from +8 up or from −8 down;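 also: probe is the protein aXip251-270 applied at 1 µg/mL to compound-printed slides; binding of probe to printed compounds measured as 667 nm fluorescence plus signal to noise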
[3] = probe aNOTCH3 binding on compound microarray – biochemical, small-molecule microarray, 635/667 nm fluorescence, primary screen (AID 1120); details: higher = more signal;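 also: probe is a biotin-tagged antibody raised against NOTCH3 rather than NOTCH3 protein; score merges spot fluorescence near 667 nm with spot signal to noise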
[4] = probe aNOTCH2 binding on compound microarray – biochemical, small-molecule microarray, 635/667 nm fluorescence, primary screen (AID 1121); details: higher = more signal;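 also: score merges feature fluorescence read at 667 nm with its signal to noise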
[5] = target: Carbonic anhydrase 2 (Homo sapiens) (UniProt P00918); test: compounds binding carbonic anhydrase 2 – biochemical, small-molecule microarray, Alexa647-labelled CAII, profiling panel (AID 1122); details: CAII-A647 binding fluorescence, higher = more signal
[6] = COS7 lysate on small-molecule microarray, probe aHis, 635 nm (AID 1123); details: COS7 cell lysate, fluorescence, higher = more signal;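 also: z-score combines 667nm fluorescence intensity with signal-to-noise per printed compound spot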
[7] = probe aLAP1 signal on lysate-treated microarray – cell lysate, small-molecule microarray, COS7 lysate, primary screen (AID 1124); details: probe aLAP1, fluorescence, higher = more signal;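 also: lysate comes from COS7 cells expressing LAP1 and is applied at 0.3 µg/mL; score merges spot fluorescence near 667 nm with signal-to-noise over triplicate slides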
[8] = tested on: Sam68 (KHDRBS1); test: compounds binding KHDRBS1 protein – biochemical, small-molecule microarray, 635 nm fluorescence, primary screen (AID 1125); details: higher = more signal;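 also: score merges 667 nm channel intensity with signal to noise over triplicate slides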
[9] = tested on: Chordin-like protein 2 (CHRDL2); test: compounds binding chordin-like 2 – biochemical, small-molecule microarray, 635 nm fluorescence, primary screen (AID 1126); details: fluorescence 635 nm, higher = more signal;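 also: printed compound slides probed with Chrdl2 protein at 4 µg/mL for 1 h at 4 C; score merges 667 nm emission intensity with signal to noise over three replicate slides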
[10] = target: Concanavalin-A (Canavalia ensiformis) (UniProt P02866); test: compounds binding concanavalin A lectin – biochemical, small-molecule microarray, Alexa647 label, 635 nm, artefact control for SMM control protein annotation, primary screen (AID 1127); details: ConA-A647 binding fluorescence, higher = more signal;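 also: z combines 667 nm emission intensity with signal-to-noise across three replicate slides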
[11] = compounds binding Alexa647 anti-His antibody – biochemical, small-molecule microarray, 635 nm fluorescence, artefact control for SMM control protein annotation, primary screen (AID 1128); details: higher = more signal;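 also: score merges feature fluorescence with signal-to-noise for each printed compound spot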
[12] = tested on: Human papillomavirus type 1a E7 protein (residues 1-88); test: HPV1a E7 small-molecule binders, primary screen, biochemical, small-molecule microarray, residues 1-88, 635 nm (AID 1129); details: small-molecule microarray binding, fluorescence 635 nm; higher = more signal
[13] = target: Focal adhesion kinase 1 (Homo sapiens) (UniProt Q05397); test: PTK2 protein binding on printed compound slides – biochemical, small-molecule microarray, 635/667 nm fluorescence, BSA, DTT, primary screen (AID 1130); details: 635 nm fluorescence, higher = more signal;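 also: composite of spot emission at 667 nm and signal to noise over triplicate slides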
[14] = tested on: Fibrinogen (Alexa647-labelled); test: Alexa647-fibrinogen binding to printed small molecules – biochemical, small-molecule microarray, 635/667 nm fluorescence, artefact control for SMM control-protein annotation, profiling panel (AID 1131); details: fibrinogen-A647 binding fluorescence, higher = more signal;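 also: z-score merges 667 nm fluorescence with per-spot signal-to-noise over triplicate slides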
[15] = target: Follistatin (Homo sapiens) (UniProt P19883); test: FST protein binding to printed compounds – biochemical, small-molecule microarray, 635/667 nm fluorescence, primary screen (AID 1132); details: 635 nm fluorescence, higher = more signal
[16] = target: Fibroblast growth factor 2 (Homo sapiens) (UniProt P09038); test: basic fibroblast growth factor binding to printed compounds – biochemical, small-molecule microarray, 635/667 nm fluorescence, primary screen (AID 1133); details: FGF2, fluorescence 635/667, higher = more signal
[17] = JC-1 mitochondrial potential readout, lung cancer cells – cell-based, A549, JC-1 fluorescence, basal, 24 h, 100 nL, profiling panel (AID 1138); details: higher = more signal;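 also: A549 lung adenocarcinoma cells under basal conditions with no added stimulus; test concentration not given here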
[18] = tested on: Lefty1; test: Lefty1 protein binding to printed compounds – biochemical, small-molecule microarray, 635/667 nm fluorescence, primary screen (AID 1139); details: fluorescence 635/667, higher = more signal
[19] = tested on: wheat germ agglutinin (Triticum aestivum), Alexa647-labelled; test: Alexa647-WGA lectin binding to printed small molecules – biochemical, small-molecule microarray, 635/667 nm fluorescence, artefact control for SMM control-protein annotation, profiling panel (AID 1140); details: WGA-A647 binding, 635 nm fluorescence, higher = more signal;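 also: score merges 667 nm feature emission with signal to noise over triplicate slides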
[20] = target: Luciferin 4-monooxygenase (Photinus pyralis) (UniProt P08659); test: inhibition of purified Photinus pyralis luciferase – biochemical, luminescence, purified enzyme, 2006 set, primary screen (AID 1141); details: purified firefly luciferase, SteadyGlo luminescence, 30 min; higher = more signal, called active from +8 up or from −8 down;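 also: cell-free assay with purified firefly luciferase at 100 ng per well in PBS; test concentration not given here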
Sequence of Luciferin 4-monooxygenase (Photinus pyralis) (P08659 whole entry, looked up): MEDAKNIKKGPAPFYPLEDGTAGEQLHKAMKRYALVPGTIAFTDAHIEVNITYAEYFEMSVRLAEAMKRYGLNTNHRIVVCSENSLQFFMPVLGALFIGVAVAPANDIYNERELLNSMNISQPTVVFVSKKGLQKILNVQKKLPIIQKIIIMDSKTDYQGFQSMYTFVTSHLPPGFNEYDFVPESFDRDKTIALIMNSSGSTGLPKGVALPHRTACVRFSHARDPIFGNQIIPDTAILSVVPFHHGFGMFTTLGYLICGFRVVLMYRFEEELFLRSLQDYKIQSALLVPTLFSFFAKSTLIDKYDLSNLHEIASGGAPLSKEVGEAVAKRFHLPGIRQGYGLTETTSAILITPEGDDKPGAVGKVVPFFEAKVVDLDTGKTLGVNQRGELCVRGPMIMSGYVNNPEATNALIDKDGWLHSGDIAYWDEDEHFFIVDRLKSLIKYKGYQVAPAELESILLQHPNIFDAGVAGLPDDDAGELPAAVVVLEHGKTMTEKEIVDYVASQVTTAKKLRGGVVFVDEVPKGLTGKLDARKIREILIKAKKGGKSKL

Sequence of Albumin (Bos taurus) (P02769 whole entry, looked up): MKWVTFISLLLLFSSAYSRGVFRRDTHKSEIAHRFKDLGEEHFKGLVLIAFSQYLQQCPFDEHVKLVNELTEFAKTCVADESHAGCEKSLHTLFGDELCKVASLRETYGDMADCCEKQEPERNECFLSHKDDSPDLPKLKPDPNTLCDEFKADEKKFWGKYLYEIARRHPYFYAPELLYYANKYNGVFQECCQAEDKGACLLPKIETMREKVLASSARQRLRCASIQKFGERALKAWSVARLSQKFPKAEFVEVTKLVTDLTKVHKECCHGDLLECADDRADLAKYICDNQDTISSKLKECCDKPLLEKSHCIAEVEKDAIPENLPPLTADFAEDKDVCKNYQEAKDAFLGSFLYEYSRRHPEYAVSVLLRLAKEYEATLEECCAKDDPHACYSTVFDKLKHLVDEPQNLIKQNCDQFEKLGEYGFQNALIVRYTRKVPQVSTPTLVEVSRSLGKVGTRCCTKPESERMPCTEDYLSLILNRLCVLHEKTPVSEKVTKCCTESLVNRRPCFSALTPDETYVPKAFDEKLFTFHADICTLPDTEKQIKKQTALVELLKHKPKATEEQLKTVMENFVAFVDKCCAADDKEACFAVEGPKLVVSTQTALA
Sequence of Focal adhesion kinase 1 (Homo sapiens) (Q05397 whole entry, looked up): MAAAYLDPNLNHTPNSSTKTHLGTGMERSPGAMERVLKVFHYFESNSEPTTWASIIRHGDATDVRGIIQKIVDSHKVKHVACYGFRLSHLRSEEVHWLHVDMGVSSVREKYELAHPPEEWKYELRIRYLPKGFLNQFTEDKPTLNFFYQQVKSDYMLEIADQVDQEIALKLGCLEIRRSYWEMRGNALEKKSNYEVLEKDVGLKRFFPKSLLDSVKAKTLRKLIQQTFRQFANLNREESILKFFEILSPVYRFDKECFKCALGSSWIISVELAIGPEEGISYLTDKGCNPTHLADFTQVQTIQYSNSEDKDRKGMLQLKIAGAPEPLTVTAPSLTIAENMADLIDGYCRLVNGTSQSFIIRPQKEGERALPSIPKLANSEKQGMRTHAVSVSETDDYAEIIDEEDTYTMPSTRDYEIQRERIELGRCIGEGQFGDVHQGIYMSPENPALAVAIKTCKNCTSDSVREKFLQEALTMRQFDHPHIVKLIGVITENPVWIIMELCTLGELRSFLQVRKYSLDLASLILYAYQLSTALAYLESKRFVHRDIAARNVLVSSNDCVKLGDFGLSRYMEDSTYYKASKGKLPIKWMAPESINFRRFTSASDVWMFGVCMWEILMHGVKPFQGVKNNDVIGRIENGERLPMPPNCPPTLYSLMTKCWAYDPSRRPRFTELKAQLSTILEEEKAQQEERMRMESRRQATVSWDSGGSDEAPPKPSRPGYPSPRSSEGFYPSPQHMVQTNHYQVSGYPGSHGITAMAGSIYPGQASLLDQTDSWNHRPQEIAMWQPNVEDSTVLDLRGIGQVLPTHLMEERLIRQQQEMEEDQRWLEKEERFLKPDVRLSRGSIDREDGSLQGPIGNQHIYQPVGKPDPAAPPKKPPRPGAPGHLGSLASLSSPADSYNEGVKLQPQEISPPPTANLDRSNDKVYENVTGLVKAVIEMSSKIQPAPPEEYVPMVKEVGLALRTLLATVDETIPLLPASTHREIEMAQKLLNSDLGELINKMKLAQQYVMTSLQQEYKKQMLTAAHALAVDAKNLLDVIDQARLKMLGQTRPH
Sequence of Follistatin (Homo sapiens) (P19883 whole entry, looked up): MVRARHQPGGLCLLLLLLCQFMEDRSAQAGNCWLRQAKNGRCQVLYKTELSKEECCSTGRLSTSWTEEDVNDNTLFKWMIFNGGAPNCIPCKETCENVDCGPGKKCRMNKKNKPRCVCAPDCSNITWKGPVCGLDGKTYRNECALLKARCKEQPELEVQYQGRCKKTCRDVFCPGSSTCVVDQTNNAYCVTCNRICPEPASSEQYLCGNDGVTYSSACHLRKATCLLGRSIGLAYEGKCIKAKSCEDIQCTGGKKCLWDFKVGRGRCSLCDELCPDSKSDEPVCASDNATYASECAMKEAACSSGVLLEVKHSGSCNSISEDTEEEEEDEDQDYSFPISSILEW
Sequence of Fibroblast growth factor 2 (Homo sapiens) (P09038 whole entry, looked up): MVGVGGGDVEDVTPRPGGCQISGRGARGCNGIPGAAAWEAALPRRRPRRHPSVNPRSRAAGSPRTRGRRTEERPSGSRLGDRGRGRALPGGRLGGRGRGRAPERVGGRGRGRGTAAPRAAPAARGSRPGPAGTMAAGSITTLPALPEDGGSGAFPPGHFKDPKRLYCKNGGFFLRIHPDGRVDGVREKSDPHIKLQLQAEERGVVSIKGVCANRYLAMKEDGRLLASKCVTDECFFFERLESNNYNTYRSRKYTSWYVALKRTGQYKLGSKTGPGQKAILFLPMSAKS
Sequence of Concanavalin-A (Canavalia ensiformis) (P02866 whole entry, looked up): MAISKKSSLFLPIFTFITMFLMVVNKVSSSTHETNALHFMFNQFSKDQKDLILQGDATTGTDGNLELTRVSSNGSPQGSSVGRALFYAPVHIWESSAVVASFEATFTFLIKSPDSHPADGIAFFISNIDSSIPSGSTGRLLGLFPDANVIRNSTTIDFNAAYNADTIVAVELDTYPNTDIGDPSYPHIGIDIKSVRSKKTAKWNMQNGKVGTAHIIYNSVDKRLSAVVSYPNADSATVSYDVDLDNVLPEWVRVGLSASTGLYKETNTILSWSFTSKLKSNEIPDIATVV

SMILES	composite z-score [1]	composite Z-score [2]	composite z-score [3]	composite z-score [4]	composite z-score [5]	composite z-score [6]	composite z-score [7]	composite z-score [8]	composite z-score [9]	composite z-score [10]	composite z-score [11]	composite z-score [12]	composite z-score [13]	composite z-score [14]	composite z-score [15]	composite z-score [16]	z-score [17]	composite z-score [18]	composite z-score [19]	z-score [20]
COC(=O)[C@H](Cc1ccccc1)N1CC2=C[C@@H](C3CC3)n3c(=O)n(C)c(=O)n3[C@H]2[C@@H]1[C@@H](O)Cc1ccccc1	0.503	0.133 (inactive)	0.0562	-0.115	0.298	0.653	0.0511	1.18	0.162	0.658	0.0823	0.881	0.148	0.588	0.898	0.212	1.58	0.972	0.0263	-0.126 (inactive)
COCCOC(=O)N1C(=O)[C@@]2(c3cc(C#CCNC(N)=O)ccc31)[C@H](C(=O)N1CCN(c3ncccn3)CC1)[C@H]1C(=O)O[C@H](c3ccccc3)[C@H](c3ccccc3)N1[C@@H]2c1ccc(OCCO)cc1	0.521	0.242 (inactive)	0.185	-0.108	0.193	1.48	0.437	1.29	0.0879	1	0.549	1.12	-0.171	0.931	1.12	0.674	-1.25	0.465	0.723	-1.47 (inactive)
C=CC[C@]1(C(=O)NCc2ccccc2)N=C(c2ccc(OCCCO)cc2)O[C@H]1c1ccccc1N=[N+]=[N-]	0.897	1.39 (inactive)	0.174	0.12	0.625	2.68	0.727	1.34	-0.567	1.09	2.39	1.22	0.618	0.971	1.23	-0.26	0.34	0.194	1.23	-8.88 (active)
C=C[C@H](OC)[C@@H](OC(=O)Nc1ccc(OC)cc1)c1ccc(O)c(F)c1	-1.15	0.111 (inactive)	-0.333	-0.217	0.562	2.28	0.953	0.96	-1.85	-1.15	2.08	0.424	-0.585	-1.5	-1.07	-1.23	-0.944	-0.288	-1.28	-6.53 (inactive)
C=CCOC(=O)[C@H]1[C@@H]2C(=O)O[C@@H](c3ccccc3)[C@@H](c3ccccc3)N2[C@@H](c2ccc(OCCOC(=O)[C@H]3C[C@H]4C(=O)N[C@@H](CCCCN(C)C)C(=O)N4[C@H]3c3ccc(O)cc3)cc2)[C@]12C(=O)Nc1ccc(I)cc12	0.412	0.432 (inactive)	0.282	-0.0028	0.493	1.45	0.651	1.31	1.18	1.15	2.49	1.23	0.739	0.991	1.34	1.64	-0.665	1.59	0.784	0.69 (inactive)
C=CC[C@@]12N=C(c3ccc(OCCCO)cc3)O[C@@H]1c1ccccc1N(C)C2=O	-0.16	-0.419 (inactive)	0.0637	-0.0374	0.655	2.67	0.319	1.22	0.718	0.838	2.16	1.23	0.338	0.363	1.52	1.62	1.26	0.283	0.65	-4.19 (inactive)
O=C(CS)NCCCCCCNC(=O)[C@@H]1C[C@@H]2C(=O)NCC(=O)N2[C@@H]1c1cccc(OCCO)c1	-0.607	0.359 (inactive)	-0.446	-0.398	0.679	2.91	0.71	0.318	0.26	0.625	3.13	1.23	0.69	-0.993	0.998	1.4	0.609	-0.408	-0.56	-1.02 (inactive)
CC#CC(=O)Oc1ccccc1C=CC(=O)OCC	-0.138	-0.263 (inactive)	0.0035	-0.118	0.358	-0.0224	-0.021	0.82	-0.0448	0.502	0.259	0.69	-0.0142	-0.0002	0.036	0.524	-1.04	0.51	0.0601	1.51 (inactive)
CC1CC/C=C\[C@H]2OC34C=CCN(Cc5ccccc5)C(=O)[C@H]3N(CCCO)C(=O)[C@@H]4C2C(=O)O1 (stereo not given in full)	-0.0908	-0.422 (inactive)	-0.437	-0.155	0.861	-0.0465	1.25	-0.649	-0.933	-0.841	0.522	-0.67	-0.364	0.623	-0.838	-0.536	-0.178	-0.215	-0.176	-0.483 (inactive)
COCCOC(=O)N1C(=O)[C@@]2(c3ccccc31)[C@H](c1ccccc1OCCO)N1[C@H](c3ccccc3)[C@H](c3ccccc3)OC(=O)[C@H]1[C@@H]2C(=O)N1CCN(c2ncccn2)CC1	0.493	1.6 (inactive)	-0.0345	-0.0756	0.521	1.59	0.218	1.29	0.0792	1.11	1.22	1.15	0.1	0.64	0.755	0.385	-1.21	0.962	1.1	-0.388 (inactive)
COc1ccc([C@H]2OC[C@@H]3C[C@@H](Cc4ccccc4)C(=O)N32)cc1	-0.127	0.584 (inactive)	0.111	-0.164	0.796	0.39	-0.123	0.338	0.377	0.143	1.3	0.527	-0.181	-0.0072	0.62	0.91	1.25	1.08	0.208	0.0077 (inactive)
